KCNQ2 inh: KCNQ2 (rat) channel inhibition; AID 2156; B-score at 10 µM; CHO-K1 KCNQ2, FluxOR thallium flux, 20 min; stronger effect = lower value; hit rate 1.1% among 310,000;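 active = fluorescence ratio B-score at most minus 3 library SDs, with starting brightness B-score within 2 library SDs, cut at about -5.5 in these data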
Target sequence (O88943 whole entry, looked up): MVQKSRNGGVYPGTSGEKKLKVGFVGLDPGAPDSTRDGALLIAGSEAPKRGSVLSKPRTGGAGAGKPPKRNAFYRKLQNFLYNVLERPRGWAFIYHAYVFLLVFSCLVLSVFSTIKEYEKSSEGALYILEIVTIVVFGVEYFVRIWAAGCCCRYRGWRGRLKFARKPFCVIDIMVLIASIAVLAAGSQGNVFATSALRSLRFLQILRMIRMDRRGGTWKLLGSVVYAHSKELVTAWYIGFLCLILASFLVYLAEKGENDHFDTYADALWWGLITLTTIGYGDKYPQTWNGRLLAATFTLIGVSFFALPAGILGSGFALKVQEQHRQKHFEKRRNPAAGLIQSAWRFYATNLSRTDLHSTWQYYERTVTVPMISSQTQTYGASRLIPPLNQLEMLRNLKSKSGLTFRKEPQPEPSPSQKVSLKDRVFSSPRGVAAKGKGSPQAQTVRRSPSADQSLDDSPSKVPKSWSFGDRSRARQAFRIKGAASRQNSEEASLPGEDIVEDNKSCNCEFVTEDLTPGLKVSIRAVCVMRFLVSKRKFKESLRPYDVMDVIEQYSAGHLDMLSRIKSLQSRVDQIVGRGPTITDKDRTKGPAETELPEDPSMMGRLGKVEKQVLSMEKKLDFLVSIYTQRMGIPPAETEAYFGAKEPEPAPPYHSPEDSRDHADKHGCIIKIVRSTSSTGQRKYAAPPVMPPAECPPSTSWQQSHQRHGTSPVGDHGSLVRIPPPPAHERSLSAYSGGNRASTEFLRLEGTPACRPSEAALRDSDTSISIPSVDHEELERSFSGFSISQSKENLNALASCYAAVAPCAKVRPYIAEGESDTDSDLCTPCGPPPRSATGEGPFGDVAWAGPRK
KCNQ2 enhance: potentiators of rat KCNQ2 potassium channel. O88943. CHO-K1 KCNQ2, FluxOR thallium flux fluorescence; stronger effect = higher value. B-score at 10 µM. hit rate 0.54% among 310,000. AID 2239;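 active = fluorescence ratio B-score at least 3 SD of library B-scores, with initial fluorescence B-score within 3 of them, cut at about 5.3 in these data; same plate scores as AID 2156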;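 note: B-score of peak minus minimum over baseline fluorescence ratio after K+ and Tl+ stimulus; positive B-score means potentiation of KCNQ2 with more thallium influx and brighter signal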
A number is an active result; - = inactive; . = not tested or not shown. Rows were chosen to be rich in hits. Some 1.6% of all compounds tested hit in one or more screens of this group.

SMILES | KCNQ2 inh | KCNQ2 enhance
O=C(NCc1ccc2c(c1)OCO2)c1ccc2c(c1)N(Cc1c(F)cccc1Cl)C(=O)CS2 | - | 8.7
O=C(CNCc1ccccc1)Nc1cccc(Cl)c1Cl | -6 | -
COCCCNc1nc2c(c(=O)n(C)c(=O)n2C)n1Cc1cccc(OC)c1 | - | .
CC(=O)n1c(-c2ccccc2)c(CO)c2ccccc21 | - | -
COc1cc(C(=O)N(C)CCOc2ccccc2)ccc1OCC(=O)Nc1cccc(C(F)(F)F)c1 | -6.66 | -
Oc1ccc2ccccc2c1/C=N/c1nc2c(s1)CCCC2 | - | .
CCc1cc2c(N[C@@H](Cc3ccccc3)C(=O)O)ncnc2s1 | - | -
O=C(NCCO)/C(=C/c1ccc2c(c1)OCO2)NC(=O)c1ccc(Br)cc1 | - | .
Cc1cccc(C)c1OCC(O)CN1CCc2ccccc2C1 (configuration not stated) | - | .
Cc1nnc(SC(C)C(=O)Nc2ccc(Cl)cn2)n1Cc1ccccc1 (configuration not stated) | -6.2 | -
CCn1c(=O)c([N+](=O)[O-])c(Cl)c2ccccc21 | -6.7 | -
CCOC(=O)CC1(NC(=O)C2CCC(=O)N(C3CC3)C2)CCCCC1 (configuration not stated) | - | .
O=C(Cn1ccc(C(F)(F)F)n1)N=Nc1c(O)[nH]c2ccccc12 | - | .
O=C(COc1ccccc1)N(Cc1ccco1)c1ccc(O)cc1 | - | .
Cc1ccccc1OCC(=O)Nc1ccccc1-c1ccccc1NC(=O)COc1ccccc1C | -5.61 | -
CSCCC(NC(=O)COc1ccccc1)C(=O)N1CCN(c2ccccc2O)CC1 (configuration not stated) | -6.2 | -
CCCCNc1c(-c2cccc(-c3ccc(OC)cc3)c2)nc2ccc(C)cn12 | -6.06 | -
O=C(c1nnsc1S(=O)(=O)c1ccc(Cl)cc1)N1CCOCC1 | - | -
Cc1nc2ccc(S(=O)(=O)NC(CC(C)C)C(=O)O)cc2s1 (configuration not stated) | - | .
COc1ccccc1OCc1nc2ccccc2[nH]1 | - | .
Cc1cccc(C)c1NC(=O)c1c(-c2ccccc2)noc1C | -5.7 | -
Cc1ccccc1C(=O)NC1CCN(CC(=O)Nc2nccs2)CC1 | - | -
COc1ccc(CNc2ncc(-c3ccc(F)cc3)n2C)c2ccccc12 | -6.23 | -
CNc1c2c(nn1C)CCCC2 | - | .
Cc1cc(NCCCn2ccnc2)n2nc(C)c(-c3ccccc3)c2n1 | - | .
SMILES | KCNQ2 inh | KCNQ2 enhance
COc1ccc2nc(-n3c(C)ccc3C)sc2c1 | - | -
COc1ccc2oc(C)c(C(=O)c3ccc([N+](=O)[O-])cc3)c2c1 | - | .
CCN(CCNC(=O)C1CCN(Cc2nc(-c3ccc(Cl)cc3)oc2C)CC1)c1ccccc1 | -6.9 | -
CCOC(=O)CC1(NC(=O)c2cc(COc3c(F)cccc3F)on2)CCCCC1 | -5.7 | -
CNC(=O)NC(=O)C(NC1CCCc2ccccc21)c1ccccc1 (configuration not stated) | - | .
O=C(O)c1ccc(N=Nc2c(O)[nH]c3ccc(Br)cc23)cc1 | - | -
O=C(NCC(=O)N(CCN1CCOCC1)C(C(=O)NC1CCCC1)c1cccnc1)c1cccs1 (configuration not stated) | - | .
C=CCn1c(CSCc2ccccc2)nnc1SCC(=O)NCc1ccccc1 | -5.55 | -
O=C(CCNC(=O)c1ccc(Br)cc1)Nc1ccccc1N1CCCC1 | - | .
CC1CCN(Cc2c(C(=O)N3CCc4ccccc4C3)nc3ccc(Cl)cn23)CC1 | -5.8 | -
O=S(=O)(Nc1cccnc1)c1cccc(C(F)(F)F)c1 | - | -
O=C(Nc1ncccn1)C1=C(O)c2ccccc2S(=O)(=O)N1Cc1ccccc1 | - | .
CCN(CC)S(=O)(=O)c1ccc(N2CCOCC2)c(NC(=O)c2cc3ccccc3oc2=O)c1 | -5.5 | -
CCOc1ccc(C(C)=O)cc1CN1C(=O)NC2(CCCCCC2)C1=O | - | .
CC1(C)NC(=O)N(CC(O)CN2C(=O)NC(C)(C)C2=O)C1=O | - | -
Cc1ccc(O)c(C(=O)c2cnc(/N=C(\N)N(C)C)nc2)c1 | - | -
O=C(CSc1nc2nc(-c3cccs3)cc(C(F)(F)F)c2c(=O)[nH]1)Nc1ccc(F)c(F)c1 | - | -
Cc1ccc(NC(=O)c2sc(Cl)nc2-c2ccccc2)cc1 | - | .
O=C(C1=C(O)C(=O)N(CCN2CCOCC2)C1c1cccc(Br)c1)c1cccs1 (configuration not stated) | - | -
O=C(CC12CC3CC(CC(C3)C1)C2)N/N=C/c1ccc([N+](=O)[O-])o1 | - | 16.1
Cc1ccccc1OCc1nc2ccccc2[nH]1 | -6.6 | -
CCOc1ccc2nc(N3C(=O)/C(=C/c4ccc(Cl)cc4)NC3=S)sc2c1 | - | 15
Cc1cc(C)cc(OCC(=O)N2N=C(C(F)(F)F)CC2(O)C(C)(C)C)c1 (configuration not stated) | - | .
CC(C)N1C(=O)CCC1C(=O)O (configuration not stated) | - | -
CCN(CC)C(=O)C1CCN(C(=O)c2oc3ccc(C)cc3c2C)CC1 | - | .
SMILES | KCNQ2 inh | KCNQ2 enhance
COc1ccc(NC(=O)COC(=O)c2ccc(OCc3ccccc3Cl)c(OC)c2)c(OC)c1 | - | -
Cc1nc(-c2cc(-c3ccc(Cl)cc3)no2)cs1 | - | .
Cc1ccc(CN2CCC(C(=O)Nc3cccc(-c4cccc(F)c4)c3)CC2)o1 | - | .
CC(C)SCCCCOc1ccc2ccccc2c1 | -6.9 | -
Cc1nnc(SCc2nc3scc(-c4ccccc4)c3c(=O)[nH]2)s1 | - | .
Cc1cc(-c2n[nH]c(=S)n2/N=C/c2sccc2C)n[nH]1 | - | .
COc1ccc(-c2c[n+](CC(=O)c3ccccc3)c3n2CCCCC3)cc1 | - | .
Cc1cc2nnc(SCC(=O)NCc3ccco3)n2c2ccccc12 | - | 8.71
COc1ccccc1/C=C(/CC(=O)NCc1ccccc1)c1nc2ccccc2s1 | - | .
COc1cc(NC(=O)c2cc(-c3ccccc3)on2)cc(OC)c1OC | - | .
O=C(NCc1ccco1)c1ccc(N2CCCCC2)c([N+](=O)[O-])c1 | - | -
O=c1c(-c2ccccc2)c(-c2ccccc2)oc2cc(O)cc(O)c12 | -5.81 | -
O=C(O)C1C(c2ccccc2)C(C(=O)Oc2ccccc2)C1c1ccccc1 (configuration not stated) | - | .
Cc1ccc(S(=O)(=O)NC(C(=O)OCC(=O)NC(=O)c2cccn2C)C(C)C)cc1 (configuration not stated) | - | -
CC1CCCCC12NC(=O)N(CC(=O)NC1CCCc3ccccc31)C2=O (configuration not stated) | - | .

Compound activity deposited in PubChem by Johns Hopkins Ion Channel Center.
